# What was measured:
# [1] = target: Ephrin type-A receptor 4 (Homo sapiens) (UniProt P54764); conditions: at 1 µM
# [2] = target: Ephrin type-A receptor 7 (Homo sapiens) (UniProt Q15375); conditions: at 10 µM
# [3] = target: T1, Ephrin type-A receptor 8 (Homo sapiens) (UniProt P29322); conditions: at 1 µM
# T1 sequence (whole entry): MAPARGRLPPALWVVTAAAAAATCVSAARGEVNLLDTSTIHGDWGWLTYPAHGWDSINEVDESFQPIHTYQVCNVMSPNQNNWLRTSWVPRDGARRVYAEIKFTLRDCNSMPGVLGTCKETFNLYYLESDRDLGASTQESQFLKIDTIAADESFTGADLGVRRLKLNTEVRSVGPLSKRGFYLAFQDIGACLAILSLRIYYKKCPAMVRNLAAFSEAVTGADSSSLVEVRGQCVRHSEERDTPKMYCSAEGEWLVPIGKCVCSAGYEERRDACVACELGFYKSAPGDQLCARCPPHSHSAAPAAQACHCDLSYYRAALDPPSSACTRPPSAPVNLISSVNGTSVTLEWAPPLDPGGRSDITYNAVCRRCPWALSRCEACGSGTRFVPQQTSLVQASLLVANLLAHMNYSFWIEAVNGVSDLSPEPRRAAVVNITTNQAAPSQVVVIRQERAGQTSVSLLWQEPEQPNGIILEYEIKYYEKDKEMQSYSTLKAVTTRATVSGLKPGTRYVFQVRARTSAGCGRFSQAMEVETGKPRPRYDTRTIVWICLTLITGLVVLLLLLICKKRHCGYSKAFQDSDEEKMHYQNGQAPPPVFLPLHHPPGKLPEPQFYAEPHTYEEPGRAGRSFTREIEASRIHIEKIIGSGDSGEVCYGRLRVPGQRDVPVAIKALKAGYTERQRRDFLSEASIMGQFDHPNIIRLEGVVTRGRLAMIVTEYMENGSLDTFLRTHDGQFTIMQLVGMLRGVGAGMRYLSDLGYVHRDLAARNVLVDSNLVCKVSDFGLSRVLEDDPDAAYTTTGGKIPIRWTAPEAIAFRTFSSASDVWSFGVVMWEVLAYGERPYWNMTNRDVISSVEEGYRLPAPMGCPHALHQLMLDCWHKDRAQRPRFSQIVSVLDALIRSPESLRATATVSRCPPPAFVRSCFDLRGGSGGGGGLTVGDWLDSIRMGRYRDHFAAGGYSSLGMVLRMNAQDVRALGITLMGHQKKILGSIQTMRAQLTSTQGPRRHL
# [4] = target: T1, Ephrin type-A receptor 8 (Homo sapiens); conditions: at 10 µM
# [5] = target: T2, Ephrin type-B receptor 1 (Homo sapiens) (UniProt P54762); conditions: at 10 µM
# T2 sequence (whole entry): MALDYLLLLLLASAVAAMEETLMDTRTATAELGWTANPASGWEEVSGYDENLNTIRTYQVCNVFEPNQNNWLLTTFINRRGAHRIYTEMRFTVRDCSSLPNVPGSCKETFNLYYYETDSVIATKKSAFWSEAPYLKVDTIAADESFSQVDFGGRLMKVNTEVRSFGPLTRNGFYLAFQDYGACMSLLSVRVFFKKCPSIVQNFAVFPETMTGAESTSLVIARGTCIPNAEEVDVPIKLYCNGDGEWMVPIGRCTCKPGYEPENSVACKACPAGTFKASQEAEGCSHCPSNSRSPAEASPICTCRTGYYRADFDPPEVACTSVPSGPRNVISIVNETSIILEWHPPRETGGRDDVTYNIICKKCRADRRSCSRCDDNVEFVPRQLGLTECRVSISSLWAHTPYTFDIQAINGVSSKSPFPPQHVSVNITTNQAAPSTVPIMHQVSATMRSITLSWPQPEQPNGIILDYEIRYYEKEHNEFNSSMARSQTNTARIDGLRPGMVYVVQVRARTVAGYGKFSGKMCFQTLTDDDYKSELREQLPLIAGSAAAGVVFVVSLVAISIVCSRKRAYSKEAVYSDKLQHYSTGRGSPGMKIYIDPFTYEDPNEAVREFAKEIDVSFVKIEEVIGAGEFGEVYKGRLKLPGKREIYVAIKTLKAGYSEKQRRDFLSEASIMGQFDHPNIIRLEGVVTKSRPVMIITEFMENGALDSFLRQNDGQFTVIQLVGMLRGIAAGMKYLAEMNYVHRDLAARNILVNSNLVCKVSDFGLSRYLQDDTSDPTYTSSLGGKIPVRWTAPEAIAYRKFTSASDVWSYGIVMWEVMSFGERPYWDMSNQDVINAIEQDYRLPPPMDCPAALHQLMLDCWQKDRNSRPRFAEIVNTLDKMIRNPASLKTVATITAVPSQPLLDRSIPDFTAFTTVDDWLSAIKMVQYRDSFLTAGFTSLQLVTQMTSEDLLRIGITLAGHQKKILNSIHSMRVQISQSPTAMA
# [6] = target: T3, Ephrin type-B receptor 3 (Homo sapiens) (UniProt P54753); conditions: at 1 µM
# T3 sequence (whole entry): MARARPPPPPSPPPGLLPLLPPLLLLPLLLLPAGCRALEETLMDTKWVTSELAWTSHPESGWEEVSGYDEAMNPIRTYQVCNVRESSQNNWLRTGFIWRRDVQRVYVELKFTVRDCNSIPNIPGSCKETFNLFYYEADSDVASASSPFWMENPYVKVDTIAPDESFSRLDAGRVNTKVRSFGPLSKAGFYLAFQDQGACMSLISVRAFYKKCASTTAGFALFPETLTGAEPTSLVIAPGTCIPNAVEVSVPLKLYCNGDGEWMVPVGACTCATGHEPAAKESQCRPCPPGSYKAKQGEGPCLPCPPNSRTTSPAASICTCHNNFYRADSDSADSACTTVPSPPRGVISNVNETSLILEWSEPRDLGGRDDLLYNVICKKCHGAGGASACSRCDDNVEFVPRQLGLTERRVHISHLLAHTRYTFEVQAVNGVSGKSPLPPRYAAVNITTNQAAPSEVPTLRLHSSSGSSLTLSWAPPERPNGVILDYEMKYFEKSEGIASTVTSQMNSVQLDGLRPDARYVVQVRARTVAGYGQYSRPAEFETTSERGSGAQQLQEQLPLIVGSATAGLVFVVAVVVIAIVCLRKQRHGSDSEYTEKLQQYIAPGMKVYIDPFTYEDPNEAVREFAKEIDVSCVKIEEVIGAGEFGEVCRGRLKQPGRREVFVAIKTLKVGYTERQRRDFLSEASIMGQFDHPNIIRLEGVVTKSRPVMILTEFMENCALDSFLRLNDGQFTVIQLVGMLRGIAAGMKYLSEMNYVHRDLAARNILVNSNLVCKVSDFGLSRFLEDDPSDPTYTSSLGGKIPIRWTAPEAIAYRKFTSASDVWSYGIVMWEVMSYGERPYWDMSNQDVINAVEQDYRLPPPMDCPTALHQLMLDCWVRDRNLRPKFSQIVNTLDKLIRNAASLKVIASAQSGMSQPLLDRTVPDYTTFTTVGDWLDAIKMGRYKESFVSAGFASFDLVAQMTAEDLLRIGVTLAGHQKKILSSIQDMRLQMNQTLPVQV
# [7] = target: T3, Ephrin type-B receptor 3 (Homo sapiens); conditions: at 10 µM
# [8] = target: T4, Ephrin type-B receptor 4 (Homo sapiens) (UniProt P54760); conditions: at 1 µM
# T4 sequence (whole entry): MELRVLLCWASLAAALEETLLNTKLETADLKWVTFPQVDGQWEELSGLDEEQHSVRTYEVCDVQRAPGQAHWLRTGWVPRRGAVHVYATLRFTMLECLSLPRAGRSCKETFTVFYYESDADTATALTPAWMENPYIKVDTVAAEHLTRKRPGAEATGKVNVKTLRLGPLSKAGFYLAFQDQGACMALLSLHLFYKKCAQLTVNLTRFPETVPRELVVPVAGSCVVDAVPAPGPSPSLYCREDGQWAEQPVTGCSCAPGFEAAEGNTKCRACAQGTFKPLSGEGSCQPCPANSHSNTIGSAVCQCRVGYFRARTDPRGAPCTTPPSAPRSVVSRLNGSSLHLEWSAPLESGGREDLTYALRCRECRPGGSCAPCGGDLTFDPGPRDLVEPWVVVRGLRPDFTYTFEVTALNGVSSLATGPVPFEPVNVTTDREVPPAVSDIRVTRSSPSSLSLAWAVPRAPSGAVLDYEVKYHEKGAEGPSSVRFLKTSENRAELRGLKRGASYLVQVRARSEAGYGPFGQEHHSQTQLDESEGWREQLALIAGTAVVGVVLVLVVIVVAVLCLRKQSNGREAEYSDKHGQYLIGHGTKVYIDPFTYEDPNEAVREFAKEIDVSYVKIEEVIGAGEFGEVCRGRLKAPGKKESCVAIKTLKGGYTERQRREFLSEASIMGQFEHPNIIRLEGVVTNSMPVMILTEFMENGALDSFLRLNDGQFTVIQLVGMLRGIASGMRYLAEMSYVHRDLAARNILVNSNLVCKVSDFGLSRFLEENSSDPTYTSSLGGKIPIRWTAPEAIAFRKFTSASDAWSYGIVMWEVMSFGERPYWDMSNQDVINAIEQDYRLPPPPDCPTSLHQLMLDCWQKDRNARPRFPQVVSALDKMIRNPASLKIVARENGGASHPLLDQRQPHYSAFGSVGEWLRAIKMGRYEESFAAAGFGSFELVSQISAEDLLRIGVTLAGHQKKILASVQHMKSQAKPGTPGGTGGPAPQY
# [9] = target: T4, Ephrin type-B receptor 4 (Homo sapiens); conditions: at 10 µM
# [10] = target: Receptor tyrosine-protein kinase erbB-4 (Homo sapiens) (UniProt Q15303); conditions: at 1 µM
# [11] = target: Receptor tyrosine-protein kinase erbB-4 (Homo sapiens) (UniProt Q15303); conditions: at 10 µM
# [12] = target: Focal adhesion kinase 1 (Homo sapiens) (UniProt Q05397); conditions: at 1 µM
# Sequence of Focal adhesion kinase 1 (Homo sapiens) (Q05397 2-1052 limits assumed): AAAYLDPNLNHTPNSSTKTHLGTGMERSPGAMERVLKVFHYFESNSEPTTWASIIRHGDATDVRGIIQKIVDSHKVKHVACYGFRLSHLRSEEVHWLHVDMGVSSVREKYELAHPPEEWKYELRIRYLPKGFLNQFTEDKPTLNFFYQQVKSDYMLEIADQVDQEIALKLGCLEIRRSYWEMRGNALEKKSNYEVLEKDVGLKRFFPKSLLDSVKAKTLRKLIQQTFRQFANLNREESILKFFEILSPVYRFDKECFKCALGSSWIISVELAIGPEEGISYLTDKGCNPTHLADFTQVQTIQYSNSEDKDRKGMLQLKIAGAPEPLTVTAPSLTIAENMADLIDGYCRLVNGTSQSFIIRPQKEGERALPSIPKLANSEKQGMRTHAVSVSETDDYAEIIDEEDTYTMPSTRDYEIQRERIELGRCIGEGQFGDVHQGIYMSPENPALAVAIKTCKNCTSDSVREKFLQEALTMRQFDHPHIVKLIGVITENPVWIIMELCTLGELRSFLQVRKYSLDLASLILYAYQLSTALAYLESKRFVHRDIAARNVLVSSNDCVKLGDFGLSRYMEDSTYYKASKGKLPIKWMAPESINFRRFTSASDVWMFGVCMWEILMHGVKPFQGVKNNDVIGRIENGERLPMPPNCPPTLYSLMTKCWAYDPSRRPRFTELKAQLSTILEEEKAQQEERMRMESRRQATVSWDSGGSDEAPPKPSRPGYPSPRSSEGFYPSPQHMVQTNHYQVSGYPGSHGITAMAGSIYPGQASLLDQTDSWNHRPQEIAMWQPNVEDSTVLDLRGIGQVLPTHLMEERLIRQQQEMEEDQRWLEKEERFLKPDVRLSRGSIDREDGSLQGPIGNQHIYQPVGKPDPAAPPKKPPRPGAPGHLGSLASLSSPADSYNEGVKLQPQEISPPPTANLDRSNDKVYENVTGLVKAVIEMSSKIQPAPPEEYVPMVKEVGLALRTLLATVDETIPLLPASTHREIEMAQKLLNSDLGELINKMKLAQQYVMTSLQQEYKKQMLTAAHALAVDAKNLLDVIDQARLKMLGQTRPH
# Sequence of Receptor tyrosine-protein kinase erbB-4 (Homo sapiens) (Q15303 whole entry): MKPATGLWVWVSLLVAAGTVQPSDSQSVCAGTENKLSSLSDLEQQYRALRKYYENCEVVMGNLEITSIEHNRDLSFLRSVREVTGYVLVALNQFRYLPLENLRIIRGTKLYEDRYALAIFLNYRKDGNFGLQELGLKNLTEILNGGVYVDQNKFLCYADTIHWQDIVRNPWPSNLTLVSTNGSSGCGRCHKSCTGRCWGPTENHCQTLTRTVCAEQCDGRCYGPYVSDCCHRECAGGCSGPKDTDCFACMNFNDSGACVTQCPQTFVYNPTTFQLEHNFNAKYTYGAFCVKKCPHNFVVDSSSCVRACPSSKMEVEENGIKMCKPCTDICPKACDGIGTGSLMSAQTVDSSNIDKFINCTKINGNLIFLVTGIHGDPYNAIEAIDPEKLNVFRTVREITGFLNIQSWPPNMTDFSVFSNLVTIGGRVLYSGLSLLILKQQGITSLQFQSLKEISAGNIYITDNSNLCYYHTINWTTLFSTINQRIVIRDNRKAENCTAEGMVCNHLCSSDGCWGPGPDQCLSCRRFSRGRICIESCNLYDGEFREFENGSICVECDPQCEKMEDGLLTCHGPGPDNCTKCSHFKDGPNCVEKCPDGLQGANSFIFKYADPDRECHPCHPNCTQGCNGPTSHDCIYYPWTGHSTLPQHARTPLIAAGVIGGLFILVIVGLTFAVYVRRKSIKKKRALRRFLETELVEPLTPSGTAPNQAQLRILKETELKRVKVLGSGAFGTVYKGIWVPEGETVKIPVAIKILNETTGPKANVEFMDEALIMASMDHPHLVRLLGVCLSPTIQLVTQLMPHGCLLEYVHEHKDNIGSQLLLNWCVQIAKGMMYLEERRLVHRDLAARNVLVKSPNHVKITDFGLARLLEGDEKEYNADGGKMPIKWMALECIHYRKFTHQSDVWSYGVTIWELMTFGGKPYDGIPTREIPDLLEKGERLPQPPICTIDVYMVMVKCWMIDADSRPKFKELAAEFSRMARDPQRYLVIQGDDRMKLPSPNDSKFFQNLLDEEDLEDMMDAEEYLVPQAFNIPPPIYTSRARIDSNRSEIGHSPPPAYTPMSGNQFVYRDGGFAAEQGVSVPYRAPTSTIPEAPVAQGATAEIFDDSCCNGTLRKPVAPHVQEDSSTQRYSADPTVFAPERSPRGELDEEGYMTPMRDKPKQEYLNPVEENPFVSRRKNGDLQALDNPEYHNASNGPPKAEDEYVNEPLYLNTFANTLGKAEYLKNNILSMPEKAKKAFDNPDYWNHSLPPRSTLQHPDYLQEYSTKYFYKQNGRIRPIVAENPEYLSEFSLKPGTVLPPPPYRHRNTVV
# Sequence of Ephrin type-A receptor 4 (Homo sapiens) (P54764 whole entry): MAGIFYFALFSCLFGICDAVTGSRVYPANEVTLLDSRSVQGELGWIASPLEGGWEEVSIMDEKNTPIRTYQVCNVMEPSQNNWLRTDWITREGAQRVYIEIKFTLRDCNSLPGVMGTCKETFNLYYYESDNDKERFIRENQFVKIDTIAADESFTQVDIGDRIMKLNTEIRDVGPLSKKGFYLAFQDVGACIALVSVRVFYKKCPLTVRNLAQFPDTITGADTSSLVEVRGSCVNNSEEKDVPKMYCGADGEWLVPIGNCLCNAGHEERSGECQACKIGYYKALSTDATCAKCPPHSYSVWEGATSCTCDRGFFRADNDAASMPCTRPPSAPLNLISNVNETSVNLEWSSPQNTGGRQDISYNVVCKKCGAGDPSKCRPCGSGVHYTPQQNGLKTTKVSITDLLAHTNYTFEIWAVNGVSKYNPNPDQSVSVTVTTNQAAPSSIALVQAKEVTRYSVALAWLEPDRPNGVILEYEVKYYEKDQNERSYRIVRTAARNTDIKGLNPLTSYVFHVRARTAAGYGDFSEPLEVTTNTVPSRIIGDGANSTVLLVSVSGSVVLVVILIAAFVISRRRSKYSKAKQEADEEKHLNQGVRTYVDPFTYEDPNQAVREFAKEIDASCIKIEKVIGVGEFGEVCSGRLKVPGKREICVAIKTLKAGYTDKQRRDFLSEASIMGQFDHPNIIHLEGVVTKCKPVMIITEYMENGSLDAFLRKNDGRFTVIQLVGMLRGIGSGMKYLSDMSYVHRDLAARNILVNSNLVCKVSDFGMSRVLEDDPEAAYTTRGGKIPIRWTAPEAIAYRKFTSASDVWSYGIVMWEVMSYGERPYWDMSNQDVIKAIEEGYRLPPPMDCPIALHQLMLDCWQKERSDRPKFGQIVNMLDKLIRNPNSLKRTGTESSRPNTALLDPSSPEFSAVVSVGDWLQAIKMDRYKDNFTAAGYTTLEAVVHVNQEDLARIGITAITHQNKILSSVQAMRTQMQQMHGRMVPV
# Sequence of Ephrin type-A receptor 7 (Homo sapiens) (Q15375 28-998 limits assumed): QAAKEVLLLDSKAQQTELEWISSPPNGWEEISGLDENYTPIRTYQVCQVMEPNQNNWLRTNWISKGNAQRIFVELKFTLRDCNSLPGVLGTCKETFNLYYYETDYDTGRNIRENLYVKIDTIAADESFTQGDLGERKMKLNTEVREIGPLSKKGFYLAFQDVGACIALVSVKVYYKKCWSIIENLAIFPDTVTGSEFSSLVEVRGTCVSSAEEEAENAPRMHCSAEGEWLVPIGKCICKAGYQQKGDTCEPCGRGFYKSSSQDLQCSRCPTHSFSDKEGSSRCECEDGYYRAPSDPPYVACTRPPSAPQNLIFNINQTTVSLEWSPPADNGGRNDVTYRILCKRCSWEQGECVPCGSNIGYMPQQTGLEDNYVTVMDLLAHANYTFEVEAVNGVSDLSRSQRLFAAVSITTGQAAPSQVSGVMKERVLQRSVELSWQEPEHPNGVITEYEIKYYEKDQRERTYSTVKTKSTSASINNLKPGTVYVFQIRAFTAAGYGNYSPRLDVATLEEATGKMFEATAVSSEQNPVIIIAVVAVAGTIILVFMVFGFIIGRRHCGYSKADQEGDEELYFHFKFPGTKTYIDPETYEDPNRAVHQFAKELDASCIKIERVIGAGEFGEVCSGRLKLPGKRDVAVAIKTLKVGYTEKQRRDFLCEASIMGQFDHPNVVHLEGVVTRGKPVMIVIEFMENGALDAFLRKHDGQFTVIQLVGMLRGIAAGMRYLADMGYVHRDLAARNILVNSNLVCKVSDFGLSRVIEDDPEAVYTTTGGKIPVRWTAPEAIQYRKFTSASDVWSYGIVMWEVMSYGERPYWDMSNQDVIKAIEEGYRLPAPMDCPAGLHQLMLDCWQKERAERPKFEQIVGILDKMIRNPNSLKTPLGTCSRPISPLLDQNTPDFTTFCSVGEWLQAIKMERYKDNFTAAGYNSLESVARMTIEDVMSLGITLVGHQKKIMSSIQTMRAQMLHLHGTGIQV
smiles,measurement,setting,value
N#C/C(=C1/Nc2ccccc2S1)c1ccnc(NCCc2cccnc2)n1,residual activity,[1],123%
same,residual activity,[2],77%
same,residual activity,[3],98%
same,residual activity,[4],83%
same,residual activity,[5],55%
same,residual activity,[6],141% (inactive)
same,residual activity,[7],74%
same,residual activity,[8],72%
same,residual activity,[9],73%
same,residual activity,[10],88%
same,residual activity,[11],61%
same,residual activity,[12],100%

# — ChEMBL document CHEMBL2218924, “A broad activity screen in support of a chemogenomic map for kinase signalling research and drug discovery” (Biochem J, 2013)
